In PubChem BioAssay AID463173 (ICCB-Longwood Screening Facility, Harvard Medical School, 2010):
Out of some 52,000 compounds screened, about 4,300 (8.3%) were called active. Only a selection was taken, and actives are over-represented in it overall. A number with no mark means an inactive call. Rule as the data show it: active = survival mostly below about 52% (no sharp cut-off); inactive = mostly above about 56%.

tested on: DeltatarO mutant; test: growth inhibition of S. aureus wild type versus tarO mutant, primary screen, teichoic acid synthesis inhibitors, RN4220, OD600 (AID 463173); conditions: OD600, 18 h, hits give low values, screened at 18.75 µg/mL (by protocol)

Row | Structure (SMILES) | survival
1 | CC1=C(c2ccc(C)c(C)c2)S(=O)(=O)N=C1N1CCC(C(=O)Nc2cccc(F)c2)CC1 | 79%
2 | Cc1ccc(/C=C(\C#N)c2nc(-c3ccc(-c4ccccc4)cc3)cs2)cc1 | 57%
3 | CCOC(=O)c1cnc2c(C)c(Cl)ccc2c1NCCc1ccccc1 | -3% (active)
4 | O=C(NCc1ccccc1F)C(=O)NCC(c1cccs1)S(=O)(=O)c1cccs1 (stereo not drawn) | 83%
5 | COc1ccc(C(=O)CC2(O)C(=O)N(CCc3ccccc3)c3ccc(Br)cc32)cc1OC (stereo not drawn) | 53%
6 | O=C(Nc1ccccc1F)c1ccc2c(Cl)c3c(nc2c1)CCC3 | 21% (active)
7 | COc1ccccc1NC(=O)C1=C(C)Nc2nnnn2C1c1cc(Br)c(O)c(OC)c1 (stereo not drawn) | 55% (active)
8 | CCOc1ccccc1CNC(=O)CC(C)n1ccc(C)n1 (stereo not drawn) | 77%
9 | CCc1ccc(NC(=O)C2(c3cccs3)CCOCC2)cc1 | 73%
10 | CC1C(=O)CC(c2ccco2)NC1c1ccco1 (stereo not drawn) | 56%
11 | CCOC(=O)c1c(NC(C)=O)c2c3c(sc2n1Cc1cc(C)ccc1C)CCCC3 | 98%
12 | CCOC(=O)c1c(-c2ccccc2)oc2ccc(N(C(C)=O)S(=O)(=O)c3cc(C)ccc3C)cc12 | 54%
13 | CCc1ccc(C2c3c(-c4ccccc4O)n[nH]c3C(=O)N2Cc2cccnc2)cc1 (stereo not drawn) | 34% (active)
14 | CCOc1ccccc1C(=O)Oc1c(Sc2ccccc2)c(C)nn1C(C)(C)C | 91%
15 | CCc1ccccc1NC(=O)CN1CCCN(Cc2cc(C)ccc2C)S1(=O)=O | 94%
16 | O=C(O)CSc1c2c(nc3cc(C(=O)Nc4ccc(F)c(Cl)c4)ccc13)CCC2 | 88%
17 | COc1ccc(CC(=O)Nc2ccc(-c3nc4ccccc4s3)c(C)c2)cc1OC | 37% (active)
18 | Cc1ccc(S(=O)(=O)c2nc(-c3cccc(Br)c3)oc2N2CCCCCC2)cc1 | 45% (active)
19 | COc1ccccc1NC(=O)N(Cc1nnc2n1CCCCC2)c1ccc(F)cc1 | 91%
20 | CCS(=O)(=O)c1nnnn1-c1ccccc1 | 9% (active)
21 | O=C(Nc1ccc(F)cc1F)c1ccc(-n2cnnc2)cc1 | 73%

Row | Structure (SMILES) | survival
22 | Cc1cc(N2CCCCC2)nc2ccc(NC(=O)CCC(=O)N3CCN(c4ccccc4)CC3)cc12 | 62%
23 | O=C(C1CCC(Cn2c(=O)c3sccc3n(Cc3cccc(F)c3)c2=O)CC1)N1CCCCC1 (stereo not drawn) | 92%
24 | COc1ccc(C2C=C(c3ccc(Br)cc3)Nc3nnnn32)c(OC)c1 (stereo not drawn) | 84%
25 | O=C(Nc1c(-c2ccc(F)cc2)nc2ccccn12)c1ccccc1F | 139%
26 | CN(C(=O)c1nn(C)c2c1COc1ccccc1-2)c1cccc(C(F)(F)F)c1 | 81%
27 | COc1ccc(CCNC(=O)CCSCc2ccccc2Cl)cc1OC | 76%
28 | COC(=O)c1c(NC(=O)/C=C/c2ccc(OC)c(OC)c2)sc2c1CCC2 | 51%
29 | Cc1ccc(C)c(CN2C(=O)c3ccccc3Sc3ccc(C(=O)NCc4ccc5c(c4)OCO5)cc32)c1 | 89%
30 | COc1ccc(CCNC(=O)c2ccc3nc(CCc4ccccc4)oc3c2)cc1OC | 37% (active)
31 | O=S(=O)(NCCS(=O)(=O)N1CCN(c2ccccc2)CC1)c1ccccc1 | 81%
32 | CC(C)(C)OC(=O)N1CCC(c2nnc(SCc3ccccc3)o2)CC1 | 96%
33 | O=C(O)c1ccc(-c2nc3ccccc3[nH]2)cc1 | 86%
34 | COC(=O)Cn1c(C2CC(=O)N(c3c(C)cccc3C)C2)nc2ccccc21 (stereo not drawn) | 58%
35 | COc1ccc(-c2nc3sc(CCNC(=O)C(=O)Nc4ccc(OC)c(OC)c4)c(C)n3n2)cc1 | 84%
36 | Cc1ccccc1CS(=O)(=O)Cc1ccc(C(=O)NCCc2ccc(Cl)cc2)o1 | 76%
37 | O=C(Nc1cccc(Cl)c1Cl)c1cc(S(=O)(=O)N2CCCCC2)ccc1F | 72%
38 | CC(=O)c1ccc(NC(=O)C(C)n2nc(-c3ccccc3)ccc2=O)cc1 (stereo not drawn) | 32% (active)
39 | CC(C)C(=O)Nc1nnc(SCc2cc(=O)n3ccccc3n2)s1 | 86%
40 | O=C(O)CCC(=O)Nc1ccncc1 | 92%
41 | O=S(=O)(NCCSc1nnnn1-c1ccccc1)c1ccc(F)cc1 | 76%
42 | COc1ccc(Cn2c(SCC(=O)N3CCN(c4ccc(F)cc4)CC3)nc3ccccc32)cc1 | 47% (active)

Row | Structure (SMILES) | survival
43 | CCc1ccc2[nH]c(=O)c(CN(CCCN3CCOCC3)C(=S)NC)cc2c1 | 88%
44 | COc1ccc(C)cc1S(=O)(=O)N1CCN(c2cccc(Cl)c2)CC1 | 59%
45 | CCOC(=O)c1cccc(-n2nnc3c(sc4nc(C)c(Br)c(C)c43)c2=O)c1 | 92%
46 | Fc1ccc(CNCCCSc2nnnn2-c2ccccc2)cc1 | 97%
47 | CSc1ncc(C(=O)NCc2ccc(C)cc2)c(-c2ccccc2)n1 | 0% (active)
48 | CCOC(=O)c1ccc2ncc(C(=O)OCC)c(Nc3ccc(C)c(Br)c3)c2c1 | 39% (active)
49 | CCn1cc(S(=O)(=O)c2ccc(OC)cc2)c(=O)c2cc(F)c(N3CCC(C)CC3)cc21 | 83%
50 | Cc1cccc(NC(=O)c2oc3ccccc3c2NC(=O)Cc2coc3ccc(C(C)C)cc23)c1 | 67%
51 | COc1cccc(NC(=O)N(Cc2cn(C)c3ccccc23)C2CCCCCC2)c1 | -13% (active)
52 | COc1ccccc1NC(=O)NC1(C(=O)N2CCCCC2)CCCCC1 | 85%
53 | Cc1cccc(CSc2ncc(Cl)c(C(=O)Nc3nnc(C)s3)n2)c1 | 73%
54 | CN1C(=O)c2ccccc2Sc2ccc(NC(=O)NCc3ccccc3Br)cc21 | 51%
55 | Cc1c(Cl)cccc1NC(=O)Cn1cnc2nc3c(cc2c1=O)CCCC3 | 126%
56 | COc1ccc(C(=O)Nc2ccccc2C(=O)OCc2cc(=O)n3c4c(sc3n2)CCCC4)cc1 | 72%
57 | N#Cc1c(-n2ncnc2-c2ccccc2Cl)sc2c1CCCCC2 | 26% (active)
58 | Cc1nc(-c2ccccc2)sc1-c1ccc(SCC(=O)NCc2ccccc2)nn1 | 58%
59 | CCOC(=O)c1c(C)n(-c2ccccc2)c2ccc(OC(=O)c3cccc(C)c3)cc12 | 63%
60 | CC(=O)Nc1c(C)nn(-c2ccccc2)c1N1CCC(C(=O)Nc2ccc(C)cc2Cl)CC1 | 72%
61 | Cn1c(=O)cc(SCC(=O)NCc2ccc(F)cc2)c2cc(Cl)ccc21 | 88%
62 | CCOC(=O)c1ccc(NC(=O)c2c(NCc3cccc(OC)c3OC)sc3c2CCC3)cc1 | 77%
63 | Cc1ccc(CN(Cc2ccco2)C(=O)c2oc3cc(Br)ccc3c2C)cc1 | 43% (active)

Row | Structure (SMILES) | survival
64 | COc1cccc(CNC(=O)CN(c2ccc(C)cc2)S(=O)(=O)N(C)C)c1OC | 94%
65 | CC(C)c1n[nH]c(=S)n1C | 84%
66 | Cc1cccc(CNC(=O)Cn2ccc3cc(S(=O)(=O)N4CCC(C)CC4)ccc32)c1 | 76%
67 | COc1ccccc1CNC(=O)CSc1ncc2c(n1)-c1ccccc1N(Cc1ccc(C)cc1)S2(=O)=O | 64%
68 | O=C(O)Cn1ccc(=O)[nH]c1=O | 96%
69 | Cc1ccc(CNC(=O)c2ccc3c(O)c(S(=O)(=O)c4ccc(Cl)cc4)c(=O)[nH]c3c2)cc1 | 84%
70 | CCOc1cc(CNC(=O)c2ccc(Cn3c(=O)c4cccn4c4cccnc43)cc2)ccc1OC | 52% (active)
71 | COc1ccc(N(C(=O)c2snc(C(N)=O)c2N)C(C(=O)NCc2ccc(F)cc2)c2ccc(C)o2)c(OC)c1 (stereo not drawn) | 67%
72 | Cc1ccc(C2c3c(-c4ccccc4O)n[nH]c3C(=O)N2CCCO)cc1 (stereo not drawn) | 58%
73 | COc1ccc2[nH]c(=O)c(CN(C3CCCC3)S(=O)(=O)c3cccc4nsnc34)cc2c1 | 96%
74 | COc1ccc(CNC(=O)c2nc(SCc3ccccc3F)ncc2Cl)cc1 | 81%
75 | O=C(c1noc2c1CCCCC2)N1CCN(c2cccc(Cl)c2)CC1 | 69%
76 | COc1ccc(OCC(=O)Nc2ccc(-c3nc4cc(C)cc(C)c4o3)cc2)cc1 | 75%
77 | Cc1ccc(N2CCN(c3cc(C)nc4c(-c5ccc(Cl)cc5)c(C)nn34)CC2C)cc1 (stereo not drawn) | 55%
78 | COc1ccc(C)cc1NC(=O)Cn1c(=O)n(Cc2nc(C)no2)c(=O)c2ccccc21 | 79%
79 | COC(=O)Cn1c(C(O)c2ccccc2)nc2ccccc21 (stereo not drawn) | 71%
80 | COc1ccc(N2C(=O)CS(=O)(=O)C23C(=O)N(Cc2ccccc2F)c2ccccc23)cc1Cl (stereo not drawn) | 75%
81 | COc1ccc(CNC(=O)Cn2ccc3cc(S(=O)(=O)N4CCCCC4)ccc32)c(OC)c1 | 72%
82 | Cc1nn(S(=O)(=O)c2ccc(C(C)C)cc2)c(C)c1S(=O)(=O)N1CCCCC1 | 79%
83 | CCOc1cc(C2c3c(-c4cc(C)ccc4O)n[nH]c3C(=O)N2CCCOC(C)C)ccc1O (stereo not drawn) | 90%
